Potency and viability (% of control) data for 15 molecules are collected here from PubChem BioAssay (NCATS).

Records with an inconclusive call do not appear. Entries that show only a call come without a potency. A number with no mark means an inactive call. Active and inactive are the calls of the source. Calls follow the shape of the dose curve; as a rule, active = well fitted cell-killing curve with a large enough effect; inconclusive = small, poorly fitted or top-dose-only effect, or effect the other way; inactive = no such curve, though single readings can be large or run the other way.
Potency is read from the fitted curve at half-maximal effect.

The test in a line: Viability qHTS for spleen associated tyrosine kinase inhibitor (SYKi) naive MV4-11 cells (AID 1963823). Also: nearly all actives have a fitted effect of over 40% in size. Conditions: MV4-11 AML viability, CellTiter-Glo luminescence, 72 h; series mostly up to 45 µM. In a few lines:
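qHTS, SYK inhibitor-naive MV4-11; 500 cells/well; 72 hr compound exposure, 37 C; CellTiter-Glo added, 10 min RT; luminescence read.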
A general note: Quantitative high-throughput screening tests each substance at several concentrations.
As for `C/C1=C\CC[C@]2(C)O[C@H]2C(=O)c2c(C)coc2C1`, the Potency entry was “inactive”. Still for that read-out and setting: the same measure for `CC(C(O)/C=C/C(C)(C)O)C1CCC2(C)C3C(=O)C=C4C(CCC(O)C4(C)C)C3(C)CCC12C` (stereo not given): “inactive”; for `C=C1/C(=C/C=C2\CCC[C@]3(C)[C@@H]([C@@H](C)OCCC(O)(CC)CC)CC[C@@H]23)C[C@@H](O)C[C@@H]1O`: “inactive”; for `COc1ccccc1NC(=O)OCC1CCN(C(=O)OC(C)(C)C)CC1`: “inactive”. Take `CC1(C)CC[C@]2(C(=O)O[C@@H]3O[C@H](CO)[C@@H](O)[C@H](O)[C@H]3O)CC[C@]3(C)C(=CCC4[C@@]5(C)C[C@@H](O)[C@H](O)C(C)(C)C5CC[C@]43C)C2[C@@H]1O` (stereo not given in full): the Potency entry was “inactive”. Consider `C#CCCCn1cc(-c2cccc3c2N[C@@H](C)CC(=O)N3)cn1`, for which the Potency result was “inactive”. The same measure, in the same setting: the same measure for `CC(=O)O[C@H]1C[C@@H](O)C(C)(C)C2C[C@@H](OC(C)=O)[C@]3(C)C(CC[C@@]4(C)[C@H](c5ccoc5)OC(=O)[C@H]5O[C@]543)[C@]21C` (stereo not given in full): “inactive”; for `CC1CCCC(O)CC(=O)c2c(O)cc(O)cc2CC(=O)O1` (stereo not given): 3.21 µM (active). Regarding `COC(=O)CC[C@H](NC(=O)[C@H](CC(C)C)NC(=O)OCc1ccccc1)C(=O)N[C@@H](Cc1cnc[nH]1)C(=O)N[C@@H](CC(=O)OC)C(=O)CF`, the viability (% of control) was 80.3% [at 9.25 µM].

For the molecule `Cc1ccccc1Sc1ccc(/C=C2\SC(=S)NC2=O)cc1[N+](=O)[O-]`, the Potency entry is “inactive”. Turning to `CC1OC(OC2C(OC3C(O[C@H]4CC[C@@]5(C)C(CC[C@]6(C)C5C(=O)CC5=C7CC(C)(C)CC(O)[C@]7(C)CC[C@]56C)C4(C)C)OC(C(=O)O)C(O)C3O)OCC(O)C2O)C(O)C(O)C1O` (stereo not given in full), the viability (% of control) was 77.2% [at 9.25 µM]. As to `CC(=O)OC1CC(C(C)(C)O)OC2CCC3(C)OC4=C(C(=O)C=C5C(C)C(OC(C)=O)C6(C)C(C)OC546)C(O)C3C12C` (stereo not given), the Potency entry is “inactive”. For the molecule `NC(=O)c1ncn(C2O[C@H](CO)[C@@H](O)[C@H]2O)c1N` (stereo not given in full), the Potency entry is “inactive”.

As to `COc1ccc(C2(O)c3ccccc3NC(=O)C2O)cc1` (stereo not given), the Potency result is “inactive”. Take `CC(=O)OC1C(O)/C(C)=C\C2C(OC(=O)c3ccccc3)C(C)CC2(OC(C)=O)C(OC(C)=O)C(C)/C=C/C(C)(C)C1OC(C)=O` (stereo not given): the Potency entry is “inactive”.
